Assay results: PubChem BioAssay (EPA / NIEHS)
Several values for one entry are separate records, joined by “and”; a condition that tells them apart may be missing. Equal values may be shown once. Inconclusive results are not listed. Some structures have more than one record in an assay (separate samples or runs), and their calls can disagree. Activity calls are given as the source filed them. How the source made its calls: active means hit-call score of the fitted dose curve at least 0.9, where 1 is the maximum; inconclusive means response in the unintended direction; inactive means score below 0.9.

Key:
[1] = ATG_XTT_Cytotoxicity: Cytotoxicity Assessment in the Attagene TRANS-FACTORIAL HepG2 Assay (AID 2283584);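 on AC50: cells exposed to compound for 24 h before reading; active means loss of viability signal versus DMSO baseline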
In short: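 Cells: human HepG2, transiently transfected with MRTU reporter constructs. Exposure 24 h. Readout: XTT, cell number. Baseline/neg ctrl DMSO; loss-of-signal scored.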

[2] = TOX21_p53_BLA_p2_viability: Viability Assessment in the Tox21 HCT-116 p53 Agonism Beta-lactamase Assay, Phase 2 (AID 2283591);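 further: compound exposure lasted 16 h at 37 °C; actives lower the ATP signal meaning cytotoxicity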
In short: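 HCT116 p53-bla cells, 4000/well, dosed after 5 h plating (217-fold dilution of DMSO stocks) and incubated 16 h at 37C. Viability taken as cellular ATP by CellTiter-Glo luminescence after 30 min RT; signal loss marks cytotoxicity.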

[3] = TOX21_p53_BLA_p4_viability: Viability Assessment in the Tox21 HCT-116 p53 Agonism Beta-lactamase Assay, Phase 4 (AID 2283597);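 further: hits lower the luminescence signal meaning cytotoxicity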
In short: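 Cells plated, 5 h pre-incubation; DMSO compounds pinned (217-fold dilution); 16 h, 37C/5% CO2; CCF4-AM 2 h RT; CellTiter-Glo 30 min RT; luminescence read.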

[4] = biological target: Cellular tumor antigen p53 (Homo sapiens) (UniProt P04637); assay: TOX21_p53_BLA_p5_ratio: Tox21 HCT-116 p53 Agonism Beta-lactamase Assay, Ratio, Phase 5 (AID 2283599)
In short: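 HCT-116 p53-bla cells (4000/well) plated 5 h, dosed with compound (217-fold DMSO dilution) for 16 h at 37 C; CCF4-AM substrate 2 h at room temperature. Activity is the 460/530 nm emission ratio (405 nm excitation), fitted in gain-of-signal direction versus DMSO.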

[5] = TOX21_p53_BLA_p3_viability: Viability Assessment in the Tox21 HCT-116 p53 Agonism Beta-lactamase Assay, Phase 3 (AID 2283593);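 further: cells exposed to compound for 16 h before reading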
In short: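 HCT116 cells, 4000/well, dosed 5 h after plating by pin transfer (217-fold dilution from DMSO stock) and incubated 16 h at 37C, 5% CO2. Viability read as ATP luminescence with CellTiter-Glo after 30 min at room temperature.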

[6] = biological target: Cellular tumor antigen p53 (Homo sapiens) (UniProt P04637); assay: TOX21_p53_BLA_p3_ratio: Tox21 HCT-116 p53 Agonism Beta-lactamase Assay, Ratio, Phase 3 (AID 2283596)
In short: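 HCT116 p53-bla cells (4000/well) given compound in DMSO (217-fold dilution) after 5 h, incubated 16 h at 37C. CCF4-AM substrate 2 h at room temperature; 460/530 nm emission ratio, gain fitted against DMSO.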

[7] = biological target: Cellular tumor antigen p53 (Homo sapiens) (UniProt P04637); assay: TOX21_p53_BLA_p2_ratio: Tox21 HCT-116 p53 Agonism Beta-lactamase Assay, Ratio, Phase 2 (AID 2283592)
In short: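 HCT116 p53-bla; 4000 cells/well; 5 h pre-incubation; cpd in DMSO, 217-fold dilution; 16 h 37C/5% CO2; CCF4-AM 2 h RT; Ex 405, Em 460/530 ratio; DMSO = baseline; positive fitting direction.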

Measured: AC50

Chain of Cellular tumor antigen p53 (Homo sapiens) (P04637 whole entry, looked up): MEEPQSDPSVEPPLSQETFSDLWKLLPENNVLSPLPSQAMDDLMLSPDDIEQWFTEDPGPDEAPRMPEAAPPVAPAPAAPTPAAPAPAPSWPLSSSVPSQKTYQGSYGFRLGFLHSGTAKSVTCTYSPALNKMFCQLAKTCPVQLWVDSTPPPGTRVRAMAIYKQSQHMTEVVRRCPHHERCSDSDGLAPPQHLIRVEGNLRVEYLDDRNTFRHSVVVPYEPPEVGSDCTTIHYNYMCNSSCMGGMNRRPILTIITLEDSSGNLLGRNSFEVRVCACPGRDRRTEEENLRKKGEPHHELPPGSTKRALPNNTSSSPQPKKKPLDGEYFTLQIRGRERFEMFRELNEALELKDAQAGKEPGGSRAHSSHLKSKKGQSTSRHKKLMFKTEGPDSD

C=C1CC/C=C(\C)CC[C@@H]2[C@@H]1CC2(C)C
inactive: [1] | [2] | [3] | [4]

CCCCOCCOCCOCCO
not listed: [7]
inactive: all other assays above

CC(C)Cc1ccccc1
not listed: [2]
inactive: all other assays above

CCCCCCCCCCCCOCCOS(=O)(=O)O
inactive: [2]
active: [1] 154 µM | [3] 60.4 µM

CN(C)C
not listed: [2] | [6]
inactive: all other assays above

CC(=O)OC(C)(C)C1CC=C(C)CC1 (configuration not stated)
inactive: [1] | [2] | [6] | [4]

CCOC(=O)COC(=O)c1ccccc1C(=O)OCC
inactive: [1] | [2] | [3] | [4]

CCCCCCCCOC(C)=O
inactive: [1] | [7] | [6] | [3]

CC(=O)c1ccc(O)cc1
not listed: [3] | [7]
inactive: all other assays above

CCC(C)C1CCCCC1=O (configuration not stated)
inactive: [1] | [7]

CC/C=C\CCOC(=O)C(C)C
not listed: [2] | [6]
inactive: all other assays above

CCCCCC(=O)O[C@]1(C(C)=O)CC[C@H]2[C@@H]3CCC4=CC(=O)CC[C@]4(C)[C@H]3CC[C@@]21C
not listed: [5] | [7]
inactive: all other assays above

OC[C@@H](O)[C@H](O)[C@@H](O)[C@@H](O)CO
not listed: [2]
inactive: all other assays above

CC(C)COC(=O)c1ccccc1O
not listed: [2] | [4]
inactive: all other assays above

CCCCCCC(O)CCOC(C)=O (configuration not stated)
not listed: [2] | [3]
inactive: all other assays above

[Cu+]
inactive: [1] | [2] | [3]

CC/C=C\CCOC(C)OCC (configuration not stated)
inactive: [1] | [7] | [6]

O=C(O)C1=NN(c2ccc(S(=O)(=O)O)cc2)C(=O)C1
inactive: [1] | [2] | [6] | [4]

CCCCC(CC)COCCO (configuration not stated)
inactive: [1] | [2] | [6]

Cc1ccncc1
not listed: [7]
inactive: all other assays above

CCNC(=S)NCC
not listed: [5] | [7]
inactive: all other assays above

CC(C)CCOC(=O)CC(C)C
not listed: [3] | [7]
inactive: all other assays above

C=C(C)CCCC(C)CCO (configuration not stated)
inactive: [1] | [2] | [3]

c1coc(CNc2ncnc3nc[nH]c23)c1
not listed: [6] | [7]
inactive: all other assays above

O=C(OCc1ccccc1)c1ccccc1O
not listed: [2]
inactive: all other assays above

O=S(=O)(O)CCCN1CCOCC1
inactive: [1] | [2] | [3] | [4]

CCCCCc1cccc(=O)o1
not listed: [5] | [7]
inactive: all other assays above

Cc1cc(O)c2c(c1)C(=O)c1cc(O)cc(O)c1C2=O
active: [6] 12 µM and 33.3 µM | [4] 11.9 µM
inactive: [1] | [2] | [5] | [4]

CCCCCCCCCO
not listed: [2] | [4]
inactive: all other assays above

ClCCOCCOCCCl
inactive: [1] | [7] | [6]

CCCc1ccc(O)cc1
not listed: [6] | [7]
inactive: all other assays above

CCOC(=O)C(=O)OCC
not listed: [2] | [3]
inactive: all other assays above

C=CCCCCCCCCC(=O)OCC
not listed: [2] | [6]
inactive: all other assays above

N=C1N=C(N)c2ccccc21
active: [7] 28.4 µM | [5] 13.6 µM | [6] 27.3 µM | [4] 13.3 µM
inactive: [1]

Cc1cccc(O)c1
inactive: [1] | [2] | [6] | [3]

C=C(C)C(=O)OCCN(C)C
inactive: [1] | [2] | [6] | [3]

CCCCCCCOC(C)=O
inactive: [1] | [2] | [5] | [3]
